Data published in the supplement of paper PMC7830784.

system: Brugia pahangi adult female; assay: IC50 motility inhibition on day 3; conditions: 3 days
Experimental: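 Single adult female Brugia pahangi worms in 24-well plates (RPMI-1640, 5% FBS, 37 °C) were treated with 10 µM of each compound from a 2121-drug library (4 replicates; 1% DMSO vehicle and 10 µM auranofin controls). Motility was recorded with WormAssay dark-field imaging, and % inhibition of motility on day 3 is relative to vehicle. IC50 values for selected hits come from a 6-point dilution series (30 to 0.1 µM) fitted in GraphPad Prism.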

| Compound | IC50 motility inhibition on day 3 [nM] |
| --- | --- |
| N[C@@H]1C[C@H]1c1ccccc1.N[C@H]1C[C@@H]1c1ccccc1 [tranylcypromine] | 6150 |
| CNC(=O)Oc1ccc2c(c1)[C@]1(C)CCN(C)[C@@H]1N2C [(-)-Physostigmine] | 13600 |
| C[C@@H]1O[C@@H](O[C@@H]2C=C3CC[C@@H]4[C@H](CC[C@]5(C)[C@@H](c6ccc(=O)oc6)CC[C@]45O)[C@@]3(C)CC2)[C@H](O)[C@H](O)[C@H]1O [proscillaridin] | 731 |
| CCCCCCCCCCCCCCCC[n+]1ccccc1 [cetylpyridinium chloride] | 3400 |
| [O-][n+]1ccccc1[S-].[O-][n+]1ccccc1[S-].[Zn+2] [pyrithione zinc] | 96.3 |
| O=c1[nH]c2ccccc2n1C1CCN(CCCC(c2ccc(F)cc2)c2ccc(F)cc2)CC1 [Pimozide] | 2520 |
| CC[C@@H](C(=O)[C@@H](C)[C@@H](O)[C@H](C)[C@@H]1O[C@@H]([C@@H](CC)C(=O)O)CC[C@@H]1C)[C@H]1O[C@]2(C=C[C@@H](O)[C@]3(CC[C@@](C)([C@H]4CC[C@](O)(CC)[C@H](C)O4)O3)O2)[C@H](C)C[C@@H]1C [salinomycin] | 635 |
| Oc1cccc2cccnc12 [oxyquinoline] | 1500 |
| C[CH2][Hg][S]c1ccccc1C(=O)[O-].[Na+] [thimerosal] | 406 |
| CC(=O)[O][Hg][c]1ccccc1 [phenylmercuric acetate] | 179 |
